The values below come from PubChem BioAssay AID540325 (National Center for Advancing Translational Sciences (NCATS), 2011).

Some of the results follow. The source made the active and inactive calls.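 The calls were made as follows: active = inhibition at 10 µM of 30% or more; inconclusive = no clear call, values can overlap the other calls; inactive = inhibition at 10 µM under 30%.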

In the experiment the target is DNA polymerase beta (Homo sapiens) (UniProt P06746). Kind of experiment: Inhibitors of DNA Polymerase Beta: Hit Validation in Radiolabeled Extension Assay. The settings on record: radiolabeled primer extension gel assay, phosphorimager; at 10 µM; stronger effect = higher value. An excerpt:
The base excision repair system in human cells is a target for therapeutic modulation of the response to irradiation treatment and DNA-damaging drugs. A key enzyme in this system is the bi-functional DNA polymerase known as DNA polymerase Beta (Pol Beta). […] Using an integrated approach involving discovery of small molecule probes for Pol Beta via HTS and medchem optimization in collaboration with the NIH Chemical Genomics Center, validation by crystallography and kinetics along with cell-based validation experiments, we will test the hypothesis that base excision repair can be strategically modulated in human cells by targeting Pol Beta. Thus, we anticipate the Pol Beta-specific probes emerging from this research will serve as starting points in the development of clinical agents for use in downregulation of DNA base excision repair during therapeutic interventions against cancer. This assay is an orthogonal follow-up assay that looks at radiolabeled primer extension and was carried out by the assay provider. NIH Chemical Genomics Center [NCGC] NIH Molecular Libraries Probe Centers Network [MLPCN] […]
A primer oligonucleotide is 5'-32P end-labeled using T4 polynucleotide kinase and 32P-[ATP]. […] Percent extension of substrate to product is measured using standard, quantitative phosphoimager analysis.
On to `O=C(Nc1ccc(S(=O)(=O)Nc2nccs2)cc1)c1cc(-c2ccncc2)nc2ccccc12`, for which the inhibition was 96.4% (active).
